Reference: PubChem BioAssay
The source made the active and inactive calls.

What was measured:
[1] = optical density shifts of acrAB sulA E. coli – strain DRC41, OD650, 48 h, E. coli filamentation inducer project, primary screen (AID 1152); details: higher = more signal, called active from +8 up or from −8 down;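 note: E. coli MC1000 strain DRC41 lacking acrAB efflux pump and sulA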
[2] = probe aLefty1 binding on compound microarray – biochemical, small-molecule microarray, 635/667 nm fluorescence, primary screen (AID 1153); details: higher = more signal;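 note: score merges spot fluorescence with signal-to-noise ratio from the scanned slide images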
[3] = plasmodial surface anion channel blockers, osmotic lysis – cell-based, P. falciparum Indochina, OD700, 1 h, primary screen (AID 1154); details: P. falciparum Indochina infected RBC osmotic lysis, higher = more signal, called active from +8 up or from −8 down
[4] = plasmodial surface anion channel blockers, osmotic lysis – cell-based, P. falciparum Indochina, OD700, 2 h, primary screen (AID 1155);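 note: lysis reports solute entry through the parasite surface anion channel PSAC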; details: P. falciparum Indochina infected erythrocytes, higher = more signal, called active from +8 up or from −8 down
[5] = changes in parasitized red cell lysis, either direction – P. falciparum Indochina, OD700, 3 h, PSAC antagonist project, primary screen (AID 1156); details: P. falciparum-infected erythrocytes, osmotic lysis, higher = more signal, called active from +8 up or from −8 down
[6] = plasmodial surface anion channel blockers, osmotic lysis – cell-based, P. falciparum Indochina, OD700, 18 h, primary screen (AID 1157); details: P. falciparum Indochina infected erythrocytes, osmotic lysis OD700, 18 h; higher = more signal, called active from +8 up or from −8 down
[7] = S6 kinase pathway phospho-S6 level changes – cell-based, A549, cytoblot, luminescence, serum-stimulated, primary screen (AID 1158); details: 5 h, higher = more signal;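 note: serum-stimulated A549 lung adenocarcinoma cells; signal is phosphorylated S6 detected by cytoblot immunostaining with HRP secondary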
[8] = biological target: NADPH oxidase 2 (Homo sapiens) (UniProt P04839); assay: compounds shifting NOX2 Amplex Red fluorescence – cell-based, HEK293-NOX2, PMA-stimulated, NOX inhibitor project, primary screen (AID 1159); details: 45 min, higher = more signal, called active from +8 up or from −8 down; note: test concentration not given here
NADPH oxidase 2 (Homo sapiens), sequence (P04839 whole entry, looked up): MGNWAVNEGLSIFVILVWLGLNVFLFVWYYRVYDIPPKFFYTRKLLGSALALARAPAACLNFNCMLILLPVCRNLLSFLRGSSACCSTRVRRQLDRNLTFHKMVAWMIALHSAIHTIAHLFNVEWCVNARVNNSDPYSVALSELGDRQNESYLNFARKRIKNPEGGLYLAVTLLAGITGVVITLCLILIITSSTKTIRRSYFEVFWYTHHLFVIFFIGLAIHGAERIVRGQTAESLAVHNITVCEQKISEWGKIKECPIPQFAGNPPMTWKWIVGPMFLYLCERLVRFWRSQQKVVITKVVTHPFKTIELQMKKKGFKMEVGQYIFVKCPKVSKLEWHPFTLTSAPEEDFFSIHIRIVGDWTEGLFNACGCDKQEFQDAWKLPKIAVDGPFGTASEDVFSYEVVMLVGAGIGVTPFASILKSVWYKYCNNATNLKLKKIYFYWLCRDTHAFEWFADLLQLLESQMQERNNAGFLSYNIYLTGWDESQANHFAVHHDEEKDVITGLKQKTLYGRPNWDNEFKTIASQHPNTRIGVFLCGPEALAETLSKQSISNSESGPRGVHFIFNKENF

[9] = biological target: NADPH oxidase 4 (Homo sapiens) (UniProt Q9NPH5); assay: compounds shifting NOX4 Amplex Red fluorescence – cell-based, HEK293-NOX4, tetracycline-induced, NOX inhibitor project, primary screen (AID 1160); details: HEK293-NOX4, Amplex Red H2O2 fluorescence, 45 min; higher = more signal, called active from +8 up or from −8 down
NADPH oxidase 4 (Homo sapiens), sequence (Q9NPH5 whole entry, looked up): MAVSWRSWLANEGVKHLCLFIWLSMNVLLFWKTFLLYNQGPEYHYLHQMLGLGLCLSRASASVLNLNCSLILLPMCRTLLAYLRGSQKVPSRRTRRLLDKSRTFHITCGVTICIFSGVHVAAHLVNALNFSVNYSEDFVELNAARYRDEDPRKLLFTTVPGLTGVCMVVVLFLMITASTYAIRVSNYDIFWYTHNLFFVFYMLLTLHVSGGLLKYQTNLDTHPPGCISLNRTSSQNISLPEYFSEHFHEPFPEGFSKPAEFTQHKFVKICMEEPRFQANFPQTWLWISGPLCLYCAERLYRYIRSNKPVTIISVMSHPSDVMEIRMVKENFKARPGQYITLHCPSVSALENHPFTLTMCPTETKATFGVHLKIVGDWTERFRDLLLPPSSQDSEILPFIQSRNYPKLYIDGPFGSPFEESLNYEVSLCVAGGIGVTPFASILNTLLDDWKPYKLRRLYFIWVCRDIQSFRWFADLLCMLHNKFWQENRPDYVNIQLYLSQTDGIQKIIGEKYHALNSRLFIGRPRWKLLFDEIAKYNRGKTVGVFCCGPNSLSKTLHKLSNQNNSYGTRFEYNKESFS

[10] = biological target: NADPH oxidase 5 (Homo sapiens) (UniProt Q96PH1); assay: compounds shifting NOX5 Amplex Red fluorescence – cell-based, HEK293-NOX5, NOX inhibitor project, primary screen (AID 1161); details: HEK293-NOX5, ionomycin, 45 min, higher = more signal
NADPH oxidase 5 (Homo sapiens), sequence (Q96PH1 whole entry, looked up): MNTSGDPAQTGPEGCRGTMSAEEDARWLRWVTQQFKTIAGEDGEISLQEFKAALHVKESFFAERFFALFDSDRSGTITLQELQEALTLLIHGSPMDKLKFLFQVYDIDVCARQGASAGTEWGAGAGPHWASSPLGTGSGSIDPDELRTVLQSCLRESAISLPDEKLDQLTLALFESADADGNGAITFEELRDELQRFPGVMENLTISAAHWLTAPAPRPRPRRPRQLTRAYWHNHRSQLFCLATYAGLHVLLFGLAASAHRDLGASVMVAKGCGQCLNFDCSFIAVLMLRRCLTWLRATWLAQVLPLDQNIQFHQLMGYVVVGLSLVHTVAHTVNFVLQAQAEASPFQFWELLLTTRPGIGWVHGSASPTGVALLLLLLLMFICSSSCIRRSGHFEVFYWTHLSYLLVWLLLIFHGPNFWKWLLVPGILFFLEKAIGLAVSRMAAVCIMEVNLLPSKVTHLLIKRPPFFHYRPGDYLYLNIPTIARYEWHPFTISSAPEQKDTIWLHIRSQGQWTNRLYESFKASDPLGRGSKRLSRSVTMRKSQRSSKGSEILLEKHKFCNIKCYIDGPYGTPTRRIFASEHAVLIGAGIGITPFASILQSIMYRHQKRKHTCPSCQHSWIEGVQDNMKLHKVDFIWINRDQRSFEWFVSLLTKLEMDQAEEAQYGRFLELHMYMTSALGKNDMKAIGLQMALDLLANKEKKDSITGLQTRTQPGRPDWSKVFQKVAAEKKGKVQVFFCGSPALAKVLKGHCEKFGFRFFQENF

[11] = compound effects on lung adenocarcinoma cell viability – A549, calcein-AM fluorescence, 48 h, basal, profiling panel (AID 1162); details: higher = more signal; note: test concentration not given here
[12] = compound effects on differentiated 3T3-L1 adipocyte viability – cell-based, 3T3-L1 adipocytes, calcein-AM fluorescence, 48 h, basal, profiling panel (AID 1163); details: 3T3-L1 adipocytes viability, higher = more signal; note: test concentration not given here
[13] = compound effects on hepatocellular carcinoma cell viability – HepG2, calcein-AM fluorescence, 48 h, basal, profiling panel (AID 1164); details: higher = more signal; note: test concentration not given here
[14] = compound effects on multiple myeloma cell viability – MM1S, calcein-AM fluorescence, 48 h, basal, profiling panel (AID 1165); details: higher = more signal;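 note: viability of MM1S multiple myeloma cells under basal unstimulated conditions; test concentration not given here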
[15] = calcein-AM signal in unstimulated myeloma cells – cell-based, calcein-AM fluorescence, 48 h, PK04 Diversity Set, profiling panel (AID 1166); details: RPMI8226 myeloma viability, higher = more signal;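 note: cells grown under basal conditions without added stimulus; test concentration not given here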
[16] = JC-1 mitochondrial signal, unstimulated HepG2 cells – cell-based, JC-1 fluorescence, 24 h, 100 nL compound, profiling panel (AID 1167); details: HepG2 mitochondrial potential, higher = more signal; note: test concentration not given here
[17] = JC-1 mitochondrial signal, unstimulated adipocytes – cell-based, JC-1 fluorescence, 3T3-L1 adipocytes, 24 h, 100 nL compound, profiling panel (AID 1168); details: JC-1 mitochondrial fluorescence, higher = more signal, called active from +8 up or from −8 down; note: test concentration not given here
[18] = JC-1 mitochondrial signal, unstimulated myeloma cells – cell-based, JC-1 fluorescence, RPMI8226, 24 h, 100 nL compound, profiling panel (AID 1169); details: JC-1 mitochondrial potential fluorescence, higher = more signal; note: test concentration not given here
[19] = JC-1 mitochondrial signal, unstimulated MM1S myeloma – cell-based, JC-1 fluorescence, 24 h, 100 nL compound, profiling panel (AID 1170); details: MM1S mitochondrial potential, higher = more signal; note: test concentration not given here
[20] = resazurin metabolic signal in A549 cells – cell-based, resazurin fluorescence, 24 h, PK04 Diversity Set, profiling panel (AID 1171); details: A549 viability, higher = more signal, called active from +8 up or from −8 down; note: test concentration not given here

| Structure (SMILES) | z-score [1] | composite z-score [2] | z-score [3] | z-score [4] | z-score [5] | z-score [6] | z-score [7] | z-score [8] | z-score [9] | z-score [10] | z-score [11] | z-score [12] | z-score [13] | z-score [14] | z-score [15] | z-score [16] | z-score [17] | z-score [18] | z-score [19] | z-score [20] |
| --- | --- | --- | --- | --- | --- | --- | --- | --- | --- | --- | --- | --- | --- | --- | --- | --- | --- | --- | --- | --- |
| CC=CC(O)C1C=CC2C(=O)N(C)C(=O)C2N1Nc1ccc([N+](=O)[O-])cc1[N+](=O)[O-] (stereo not given) | -1.33 (inactive) | -0.094 | 1.67 (inactive) | 0.917 (inactive) | 0.566 (inactive) | 1.1 (inactive) | -0.711 | -0.379 (inactive) | -1.05 (inactive) | -1.09 | -0.481 | -0.682 | 0.275 | -1.73 | -0.485 | -0.744 | -0.453 (inactive) | 0.0263 | -0.635 | -0.574 (inactive) |
| COc1cc(CO)cc(I)c1O[C@H]1C=C(C(=O)NCCO)C[C@@H](N(Cc2ccc(F)cc2)C(=O)C2CCCO2)[C@@H]1O (stereo not given in full) | 3.54 (inactive) | -0.147 | 1.92 (inactive) | 0.581 (inactive) | 1.03 (inactive) | 0.23 (inactive) | -0.0981 | 0.0499 (inactive) | 0.93 (inactive) | 0.73 | 0.656 | 0.284 | 0.364 | 0.87 | 0.577 | 1.04 | 0.195 (inactive) | -0.899 | 0.578 | -0.409 (inactive) |
| COCC(=C=CC[C@H](O)c1cccc(OCCO)c1)C[C@H](O)c1ccccn1 | 0.941 (inactive) | -0.198 | 8.86 (active) | 1.16 (inactive) | 1.49 (inactive) | 0.674 (inactive) | 0.789 | -0.142 (inactive) | 0.154 (inactive) | -0.772 | 1.39 | 0.101 | 1.25 | 0.0467 | 0.461 | 0.843 | 1.49 (inactive) | 0.237 | -0.664 | 1.22 (inactive) |
| COC(=O)[C@@]1(Cc2ccccc2)[C@H]2c3cc(C(=O)N4CCCC4)[nH]c3C[C@H]2CN1C(=O)c1ccccc1 | -0.875 (inactive) | 0.269 | 4.64 (inactive) | 0.805 (inactive) | 0.102 (inactive) | 0.717 (inactive) | 0.177 | 0.0123 (inactive) | -0.696 (inactive) | -0.713 | -1.12 | 0.904 | -0.585 | 0.277 | -1.17 | 0.288 | -1.17 (inactive) | -0.786 | -0.28 | 0.412 (inactive) |
| COC(=O)[C@@]1(Cc2ccc(OC)cc2)[C@H]2c3cc(C(=O)N4CCCC4)n(CCc4cc5ccccc5[nH]4)c3C[C@H]2CN1C(=O)c1ccccc1 | -1.31 (inactive) | 0.712 | 4.17 (inactive) | 0.852 (inactive) | 1.45 (inactive) | 1.11 (inactive) | -0.231 | 0.00439 (inactive) | 0.319 (inactive) | -3.28 | -0.596 | -0.0596 | 0.471 | -0.574 | -1.84 | 0.877 | -0.538 (inactive) | -0.922 | -1.1 | -0.0485 (inactive) |
| O=C(NC1CC1)[C@@H]1c2ccccc2C(=O)N(Cc2ccccc2)[C@H]1c1ccc(CO)cc1 | 0.651 (inactive) | 0.0191 | 2.58 (inactive) | 0.258 (inactive) | 1.38 (inactive) | 0.0604 (inactive) | 0.666 | -0.962 (inactive) | 0.623 (inactive) | -1.52 | 1.3 | -0.429 | 1.46 | 0.293 | 0.217 | 2.33 | 1.07 (inactive) | 0.135 | -0.319 | 0.139 (inactive) |
| C[C@H]1ON(c2ccc(C(=O)OC(C)(C)C)cc2)[C@@H](c2ccc(O)cc2)[C@@H]1C(=O)N1C(=O)OC[C@@H]1c1ccccc1 | -0.569 (inactive) | -0.0023 | 3.71 (inactive) | 0.622 (inactive) | 0.166 (inactive) | 0.428 (inactive) | 0.433 | -0.414 (inactive) | -0.254 (inactive) | 0.718 | -0.674 | 0.97 | -2.97 | -2.72 | -3.02 | -2.36 | -0.575 (inactive) | -0.575 | -2.36 | -0.0657 (inactive) |
| COCCCNC(=O)[C@]1(Cc2ccccc2N=[N+]=[N-])N=C(c2ccc(OCCCO)cc2)O[C@@H]1c1ccccc1N=[N+]=[N-] | -0.279 (inactive) | 0.616 | 30.8 (active) | 28.7 (active) | 1.41 (inactive) | 7.56 (inactive) | 0.105 | -1.23 (inactive) | 0.567 (inactive) | 1.71 | -0.795 | 0.0826 | -3.44 | -3.52 | -3.99 | -0.892 | 1.03 (inactive) | -1.17 | -2.71 | -2.56 (inactive) |
| CCCCN1CC=CC23O[C@@H]4/C=C\CCC(C)OC(=O)C4[C@H]2C(=O)N(CCCCCCO)[C@@H]3C1=O (stereo not given in full) | 0.622 (inactive) | -0.145 | 0.548 (inactive) | 0.31 (inactive) | 0.573 (inactive) | 0.454 (inactive) | 1.81 | 1.2 (inactive) | 0.112 (inactive) | 2.3 | -0.0164 | 0.736 | 1.11 | 1.79 | -0.273 | 0.375 | 0.145 (inactive) | 0.336 | -0.563 | 0.254 (inactive) |
